Assay outcomes (PubChem BioAssay)
A selection: hits, their analogues and other compounds. The true share with any hit is near 2.4%.
D2 PAM-1 – HTS Assay for Positive Allosteric Modulators of the Human D2 Dopamine Receptor: Primary Screen for Potentiators; D(2) dopamine receptor (Homo sapiens), P14416; HEK293 T-REx D2, calcium flux, EC20 dopamine potentiation; potentiation, % at 10 µM; 340,000 tested, 0.34% active;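 active means potentiation over 3 SD above the plate norm, cut at about 30% in these data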; further: 0% is about no effect
Target sequence (P14416 whole entry, looked up): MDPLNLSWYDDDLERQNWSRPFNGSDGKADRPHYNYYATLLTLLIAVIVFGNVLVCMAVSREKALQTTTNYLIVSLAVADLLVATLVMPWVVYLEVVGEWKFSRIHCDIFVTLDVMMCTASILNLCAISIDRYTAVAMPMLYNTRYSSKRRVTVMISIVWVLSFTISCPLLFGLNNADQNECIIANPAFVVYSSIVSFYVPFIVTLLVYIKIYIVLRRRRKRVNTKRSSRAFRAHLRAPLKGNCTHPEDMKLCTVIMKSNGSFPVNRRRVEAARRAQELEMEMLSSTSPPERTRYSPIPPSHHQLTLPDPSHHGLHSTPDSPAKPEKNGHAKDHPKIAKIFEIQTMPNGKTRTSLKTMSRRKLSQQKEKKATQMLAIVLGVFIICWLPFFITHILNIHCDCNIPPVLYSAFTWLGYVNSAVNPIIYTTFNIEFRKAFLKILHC
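Potentiation of an EC20 dopamine calcium response measured kinetically over 180 s, after a preceding 180 s compound-only read flagging agonists. Cells: inducible Hek293 Trex D2 line, 4000/well, cultured overnight at 30 C before dye loading.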
D2 PAM-2 – Beta-Arrestin HTS for Positive Allosteric Modulators of the Human D2 Dopamine Receptor: Potentiators; DiscoveRx D2 beta-arrestin cells, luminescence, 90 min; 100% = 57 uM dopamine signal; 360,000 tested, 0.23% active; potentiation, % (concentration not given with the values); D(2) dopamine receptor (Homo sapiens), P14416; AID 624464, 2012; in the data active means potentiation above about 50%; inconclusive means mostly about 30% to 49%
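PathHunter D2 cells, attached overnight at 37 deg C, received compound in DMSO plus dopamine at EC20 (50 nM final) for 90 min at 37 deg C. Beta-arrestin recruitment was read as luminescence after 1 h with detection reagent at ambient temperature.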
D2 antagonist – HTS Assay for Allosteric Antagonists of the Human D2 Dopamine Receptor: Primary Screen for Antagonists. 340,000 tested, 2% active. AID 485344, 2010. HEK293 TREx D2 cells, calcium flux, dopamine EC80. inhibition, % at 10 µM. D(2) dopamine receptor (Homo sapiens), P14416; in the data active means inhibition above about 30%; inactive means below that, where a call was filed; further: 0% is about no effect
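Tetracycline-induced HEK293 TREx cells expressing D2 receptor forced-coupled to calcium signalling, loaded with no-wash calcium dye. Compounds added and calcium flux read 180 s, then dopamine added at EC80 and read a further 180 s.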
D2 ag-1 – Beta-Arrestin HTS for Positive Allosteric Modulators of the Human D2 Dopamine Receptor: Agonists; D(2) dopamine receptor (Homo sapiens), P14416; DiscoveRx PathHunter D2 beta-arrestin, luminescence, 90 min; 100% = 57 uM dopamine signal; activation, % (no concentration beside the values); 360,000 tested, 0.084% active; in the data active means activation above about 40%; inconclusive means between about 15% and that limit
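Agonist mode: compounds alone added to overnight-plated D2 PathHunter cells for 90 min at 37 C, with 57 uM final dopamine (EC100) defining full response. Beta-arrestin recruitment detected by chemiluminescent reagent, read after 1 h at ambient temperature.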
D2 ag-2 – HTS Assay for Allosteric Agonists of the Human D2 Dopamine Receptor: Primary Screen for Agonists; HEK293 T-REx D2 cells, calcium flux agonist mode; activation, % at 2 µM; 340,000 tested, 0.53% active;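 active means activation over 3 SD above normal in the single-dose calcium agonist read, cut at about 30% in these data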; further: 0% is about no effect
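In this primary screen, compounds producing a positive calcium signal within 180 s of addition to tetracycline-induced, force-coupled HEK293 Trex D2 cells are flagged; cells are dye-loaded with a no-wash calcium kit beforehand.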
* marks the source's active call; other numbers are inactive results; ? = inconclusive; . = no result given.

SMILES	D2 PAM-1	D2 PAM-2	D2 antagonist	D2 ag-1	D2 ag-2
COc1ccccc1N1CCN(CCCn2c(=S)[nH]c3ccccc3c2=O)CC1	-30	-36	82*	2	9
COc1ccc(Cc2nc3ccc(C(=O)N4CCCCC4CO)cc3o2)cc1OC (stereo not drawn)	.	-6	.	-1	.
O=C(c1ccc(F)cc1)N(Cc1ccco1)C1CCS(=O)(=O)C1 (stereo not drawn)	1	-14	-17	-1	2
Clc1ccc(OCCCN2CCCCC2)c(Br)c1	-21	-46	38*	2	1
CSc1cccc(NC(=O)CN(c2cccc(C)c2)S(C)(=O)=O)c1	-9	-9	30*	0	1
CC(C)c1nc(SCC(=O)Nc2ccc(N(C)C)cc2)c2ccccc2n1	1	-5	34*	-19	-1
COc1cccc(-n2c(SCC(=O)NCc3ccco3)nnc2-c2c[nH]c3ccccc23)c1	-11	4	48*	2	-2
CC(=O)Nc1ccc(NC(=O)CSc2ccccn2)cc1	5	-10	1	-1	-1
O=C(NCCNC1CCC(c2ccccc2)CC1)c1ccc(F)cc1 (stereo not drawn)	-24	-18	85*	-9	3
O=C(NCCN1CCN(c2ccccc2)CC1)c1cccn2c(=O)c3cc(Cl)ccc3nc12	6	-14	11	-2	0
Cc1cc(C)c2c(c1)c(C)cc1nnc(SCc3ccccc3C#N)n12	8	.	.	.	-2
O=C1c2ccccc2-c2nc3ccccc3n21	35*	-1	16	-2	0
CCOC(=O)c1ccc(NC2=CC(=O)C(=O)c3ccccc32)cc1	-6	112*	-8	10	0
CC1(C)CC(=O)C/C(=N/Nc2nc3ccccc3s2)C1	7	-3	36*	-3	1
O=S(=O)(c1ccccc1)N1CCN(c2ccccc2)CC1	-1	-10	-13	0	0
O=C(O)c1ccccc1-c1ccc(/C=C/c2cc(C(F)(F)F)[nH]c(=O)n2)o1	2	0	16	-3	45*
COc1ccc(/C=C/CN2CCCC(CCC(=O)NCc3ccc(F)c(F)c3)C2)cc1 (stereo not drawn)	-15	-15	-45	-1	0
Cc1ccc(CNCC2CCCO2)o1 (stereo not drawn)	-4	0	9	-2	-1
CCOCCn1c(CN2CCN(c3ccc(F)cc3)CC2)nc2c1c(=O)n(C)c(=O)n2C	3	-15	-20	-2	0
COc1ccc(N2CCN(CC(O)COc3ccc(F)cc3)CC2)cc1 (stereo not drawn)	0	-13	-13	0	0
CCN=c1scc(C)n1/N=C/c1ccc(O)c(O)c1O	0	117*	-8	49*	32*
Cc1cc(C)c(S(=O)(=O)N2CCN(c3ccc([N+](=O)[O-])c(NCc4ccco4)c3)CC2)c(C)c1	0	-14	-2	0	-1
COc1ccccc1N1CCN(CC(=O)Nc2cccc(F)c2)CC1	-21	-15	31*	-3	0
O=C(NCc1ccc2c(c1)CCO2)Nc1cccc(C(F)(F)F)c1	-8	-14	40*	-2	0
CCC(C)Nc1nc2c(c(=O)n(C)c(=O)n2C)n1Cc1cccc(C)c1 (stereo not drawn)	-7	10	15	-1	-2
SMILES	D2 PAM-1	D2 PAM-2	D2 antagonist	D2 ag-1	D2 ag-2
CN(C)S(=O)(=O)c1cccc(C(=O)Nc2ccc(Cl)cn2)c1	8	-5	37*	-1	0
C/C(Cn1nnc([N+](=O)[O-])n1)=N\NC(=O)c1ccccc1	2	59*	-7	7	1
Cc1ccc(C(=O)CN(C(=O)c2ccc(Cl)cc2)N2C(=O)CCC2=O)cc1	-21	-49	31*	-5	-1
Cn1cc(CN2CCCC(C(=O)c3cc(F)ccc3F)C2)c2ccccc21 (stereo not drawn)	-16	-11	-5	-6	0
CC(=O)Nc1nonc1-c1nnc(SCC(=O)Nc2cccc(C)c2C)n1-c1ccccc1	-1	.	.	.	-1
Cc1ccc(-c2ocnc2C(=O)Nc2ccccc2C(=O)N2CCCC2)cc1	-11	-7	57*	0	-1
O=C(Nc1ccc(Cl)c(C(F)(F)F)c1)NC1CC2CCCC(C1)N2Cc1ccccc1 (stereo not drawn)	.	-9	48*	-3	1
CN1C(=CC=C2C=C(I)C(=O)C(I)=C2)C(C)(C)c2ccccc21	-4	-1	15	-2	7
O=C(NCc1cccs1)c1ccc(CSc2nc3ccncc3n2Cc2ccccc2)cc1	15	.	.	.	-1
COc1cccc(C(=O)C2CCCN(Cc3cccc(-n4cccn4)c3)C2)c1 (stereo not drawn)	-23	-10	32*	-3	-1
O=C(NC1CCCCC1)c1ccc(-c2ccccc2[N+](=O)[O-])o1	-23	-18	59*	2	-1
COC(=O)CN1C(c2ccc(Cl)cc2)=Nc2ccc(Cl)cc2C1c1ccccc1 (stereo not drawn)	-16	-31	49*	0	2
O=C(NCC(c1cccnc1)N1CCN(Cc2ccccc2)CC1)C(=O)Nc1ccc(Cl)cc1 (stereo not drawn)	.	.	.	.	1
CCCN(CCC)CCCNC(=O)C(NS(=O)(=O)c1ccc2c(c1)CCC(=O)N2)c1ccccc1 (stereo not drawn)	0	-9	45*	1	2
CCc1ccc(N2CCN(CCNC(=O)Nc3ccccc3)CC2)cc1	.	10	74*	8	.
CCc1cc2ccc(OC)cc2nc1SCC(=O)NNC(C)=O	-2	-4	57*	-6	-3
Cc1ccc(C(=O)N/N=C\c2ccccc2[N+](=O)[O-])cn1	.	-9	-4	-6	-1
CCC(C)NC(=O)c1cnn(-c2cccc(F)c2)c1-n1cccc1 (stereo not drawn)	7	.	.	.	.
Fc1ccc(NC(=S)NC2CC3CCCC(C2)N3Cc2cccs2)cc1 (stereo not drawn)	-13	-23	15	-4	0
CNC(=S)NNC(=O)c1cn(C)nc1C	-8	-2	-1	-2	-1
